# Data as given in the supplement of paper PMC6555819.
# How the values were obtained:
# Experiment in all cases: PBM binding z-score (relative to random genomic background probes); higher = stronger binding; sequences stand for … in GC…GCGATTGACAGCGTAGAATGAAGG
# [1] = system: FXR:RXRa (NR concentration 270 nM, RXRa partner concentration 90 nM)
# Procedure, shortened: (§1)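 On custom Agilent 4×180K arrays, double-stranded probes with 34-nt variable regions carried direct-repeat seeds, single-nucleotide variants, half-site ablations or random human genomic background. Ligand-free nuclear receptor dimers were applied for 1 h, and binding was read with antibodies against each partner (one per run). Binding z-scores come from regression-normalized fluorescence, with the random background probes as reference.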
# [2] = system: LXRa:RXRa (NR concentration 270 nM, RXRa partner concentration 90 nM)
# Procedure, shortened: as §1
# [3] = system: LXRa homodimer (NR concentration 270 nM)
# Procedure, shortened: as §1
# [4] = system: LXRb:RXRa (NR concentration 270 nM, RXRa partner concentration 90 nM)
# Procedure, shortened: as §1
# [5] = system: LXRb homodimer (NR concentration 270 nM)
# Procedure, shortened: as §1
# [6] = system: PPARa:RXRa (NR concentration 270 nM, RXRa partner concentration 90 nM)
# Procedure, shortened: as §1
# [7] = system: PPARg:RXRa (NR concentration 180 nM, RXRa partner concentration 90 nM)
# Procedure, shortened: as §1
# [8] = system: PPARg:RXRa 270nM:90nM, anti-RXR (NR concentration 270 nM, RXRa partner concentration 90 nM)
# Procedure, shortened: as §1
# [9] = system: PPARg:RXRa 30nM:10nM, anti-RXR (NR concentration 30 nM, RXRa partner concentration 10 nM)
# Procedure, shortened: as §1
# [10] = system: PPARg:RXRa 90nM:30nM, anti-RXR (NR concentration 90 nM, RXRa partner concentration 30 nM)
# Procedure, shortened: as §1
# [11] = system: PPARg:RXRa DBDmut IVT, anti-RXR (DBD mutation: RXRa K156A/R161A, NR concentration 270 nM, RXRa partner concentration 90 nM)
# Procedure, shortened: as §1
# [12] = system: PPARg:RXRa IVT, anti-PPARg (NR concentration 270 nM, RXRa partner concentration 90 nM)
# Procedure, shortened: as §1
# [13] = system: PPARg DBDmut:RXRa IVT, anti-PPARg (DBD mutation: PPARg1 K132A/R137A, NR concentration 270 nM, RXRa partner concentration 90 nM)
# Procedure, shortened: as §1
# [14] = system: PPARg DBDmut IVT, anti-PPARg (DBD mutation: PPARg1 K132A/R137A, NR concentration 270 nM)
# Procedure, shortened: as §1
# [15] = system: PPARg homodimer (NR concentration 180 nM)
# Procedure, shortened: as §1
# [16] = system: PXR:RXRa (NR concentration 270 nM, RXRa partner concentration 90 nM)
# Procedure, shortened: as §1
# [17] = system: PXR homodimer (NR concentration 270 nM)
# Procedure, shortened: as §1
# [18] = system: RARa:RXR (NR concentration 270 nM, RXRa partner concentration 90 nM)
# Procedure, shortened: as §1
# [19] = system: RARa homodimer (NR concentration 270 nM)
# Procedure, shortened: as §1
# [20] = system: RARb:RXRa (NR concentration 270 nM, RXRa partner concentration 90 nM)
# Procedure, shortened: as §1
Sequence,PBM binding z-score [1],PBM binding z-score [2],PBM binding z-score [3],PBM binding z-score [4],PBM binding z-score [5],PBM binding z-score [6],PBM binding z-score [7],PBM binding z-score [8],PBM binding z-score [9],PBM binding z-score [10],PBM binding z-score [11],PBM binding z-score [12],PBM binding z-score [13],PBM binding z-score [14],PBM binding z-score [15],PBM binding z-score [16],PBM binding z-score [17],PBM binding z-score [18],PBM binding z-score [19],PBM binding z-score [20]
CTCGAAAGGTCGGTTGAGGTGAGCATACGGATAA,2.86,1.78,-0.014,1.37,-0.173,2.74,0.697,1.33,0.406,0.609,-0.122,1.01,-0.332,-0.0105,0.799,2.9,-0.0982,2.5,0.0392,3.09
ACTATTAGTTGAGACGAGGGCCACCGATAGGTTG,-0.105,-0.102,-0.224,-0.593,0.0596,-0.508,0.594,-0.159,0.0911,-0.12,-0.292,0.0879,0.833,0.398,-0.375,-0.504,-0.253,-0.185,0.235,0.235
ACTATTAGTTGCCTTAGGGCAACCGATACGACGC,0.218,0.346,0.285,0.202,0.935,0.287,0.672,0.279,0.294,0.358,-0.0728,0.674,0.726,0.896,0.221,0.335,-0.148,0.576,0.282,0.771
CTCGAGAGGTCGGTTGAGGTGAGTATACGGATAA,2.48,1.8,-0.0602,2.2,-0.474,2.93,0.425,0.591,-0.178,0.092,0.581,0.606,-0.792,-0.363,0.728,3.5,0.389,2.64,-0.682,2.05
GTACCAAGGTGAATAGGTCGTTTATGAGTAGGCG,0.975,1.13,0.161,0.811,-0.198,2.44,1.62,1.79,0.597,1.5,1.82,2.43,0.986,0.34,1.17,1,0.0793,1.92,0.555,2.01
TCTAGTTGGTTAAAGGTCACACACTCGAAATGCG,5.51,5.54,4.45,5.47,2.22,6.63,9.55,8.64,8.96,9.31,3.15,5.25,1.74,2.83,4.61,5.24,1.86,6.06,4.25,4.77
GCTCGGAGGACAAGATCAGAGCTTTGTCCGTAGA,-0.699,-0.742,-0.685,-0.96,-0.96,-0.552,-0.773,-0.906,-1.18,-1.04,-0.785,-0.327,-1.13,-1.46,-1.73,-0.776,-0.689,-0.823,-1.48,0.581
CAGCCTAGGTTAGGGCCAGTATAGGAGGAACGTT,-0.436,-0.473,-0.564,-0.633,-1.42,-0.175,0.211,-0.361,-0.521,-0.278,-0.289,-0.377,-1.05,-1.1,-1.26,-0.636,-0.655,-0.399,-0.834,0.516
TAGCCTAGGTCAGATCTGGCCAGTATACGCTATA,1.53,1.13,-0.379,0.773,0.0198,1.43,0.793,0.718,-0.145,0.178,0.589,1.44,-0.455,-0.0508,-0.0754,0.447,-1.1,0.766,-1.06,2.98
ACAGACAGGTGATGAAGGTAACTTAGGCTATCAT,-0.131,-0.0415,-0.322,0.0367,-0.119,0.169,0.55,-0.195,-0.0102,-0.0594,0.373,0.171,0.414,0.165,0.0231,-0.0368,-0.316,0.217,0.132,0.163
AGTCAAAGTTCAGGACGAGGTAACGCAAAGCACG,3.93,3.88,1.08,2.03,0.0872,3.33,4.31,4.9,1.97,3.87,-0.0629,1.75,0.41,-0.132,1.73,2.72,1.03,2.78,0.826,4.33
CCGACAGGGGCAAGGTTACCATAACGCACAGCCA,0.485,0.975,-0.0477,0.737,-0.848,1.49,1.32,0.765,0.0629,0.378,-0.0279,0.0813,-0.56,-0.66,0.577,0.585,0.0826,1.26,0.048,2.1
ATCTCTAGGTAACCAAGTGCAGTGAATGCCGAAC,-0.0336,0.0225,-0.464,-0.183,0.282,-0.0554,0.325,0.259,-0.0021,0.298,3.33,2.57,1.12,0.604,-0.00797,0.128,0.228,0.0514,-0.0338,0.281
ACAGACAGGTGATGAAGGTAACTCACGCTATCAT,-0.0545,0.135,-0.0211,0.0443,-0.474,0.247,0.81,0.393,0.232,-0.0255,0.262,0.375,0.0319,-0.0294,0.0571,0.00932,0.106,0.165,0.142,0.289
